Source: PubChem BioAssay (EPA / NIEHS)
The source made the active and inactive calls. How the source made its calls: active means hit-call score of the fitted dose curve at least 0.9, where 1 is the maximum; inactive means score below 0.9.

Key:
[1] = ATG_GRE_CIS: Attagene CIS-FACTORIAL HepG2 Assay for human Glucocorticoid Response Elements (GRE) (AID 2282947); settings: HepG2 GRE cis-reporter, Attagene multiplex mRNA; AC50: actives raise or lower the signal unless noted; outcome: actives raise or lower the signal unless noted
Summary of the method: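 Following 24 h chemical exposure of transiently transfected HepG2 cells, total RNA was reverse-transcribed and reporter cDNA amplified, fluorescently labelled and sized by capillary electrophoresis. Signal gain or loss was fitted relative to DMSO vehicle.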

[2] = ATG_ISRE_CIS: Attagene CIS-FACTORIAL HepG2 Assay for human Interferon Regulatory Factor 1 (IRF1) binding to an Interferon-Stimulated Response Element (ISRE) (AID 2282948); settings: HepG2 ISRE cis-reporter (Attagene), mRNA transcription readout; actives raise or lower the signal
Summary of the method: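 Transiently transfected HepG2 cells carrying cis-element reporter units, dosed 24 hours. Reporter mRNA quantified by RT-PCR, fluorescent primer extension, HpaI digestion and capillary electrophoresis. Bidirectional fitting relative to DMSO.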

[3] = ATG_M_32_CIS: Attagene CIS-FACTORIAL HepG2 Assay for M32 Transcription Factor (Internal Marker) (AID 2282949); settings: HepG2 Attagene cis-factorial M32 reporter, mRNA; actives raise or lower the signal;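 further: background control marker of the multiplexed CIS panel rather than a real target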
Summary of the method: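 Fluorescent capillary electrophoresis peaks of HpaI-digested, FAM-labelled RT-PCR reporter products give the signal. Source: transiently transfected human liver HepG2 cells, 24 h after chemical dosing; bidirectional fitting against DMSO.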

[4] = ATG_M_06_CIS: Attagene CIS-FACTORIAL HepG2 Assay for M06 Transcription Factor (Internal Marker) (AID 2282950); settings: HepG2 Attagene CIS-FACTORIAL M06 internal marker reporter; actives raise or lower the signal
Summary of the method: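 Serves as a background control readout. Transfected HepG2 exposed to compounds for 24 h, then reporter transcripts quantified by fluorescent RT-PCR and capillary electrophoresis. Both directions fitted against DMSO baseline.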

[5] = molecular target: Hypoxia-inducible factor 1-alpha (Homo sapiens) (UniProt Q16665); assay: ATG_HIF1a_CIS: Attagene CIS-FACTORIAL HepG2 Assay for human Hypoxia Inducible Factor 1 (HIF1A) (AID 2282951); settings: HepG2 Attagene cis-factorial HIF1a reporter transcription; actives raise or lower the signal
Summary of the method: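 In this multiplexed cell assay, HepG2 cells bearing transfected cis reporters are dosed for 24 h and reporter mRNA is read by RT-PCR plus capillary electrophoresis; signal increases and decreases are both scored against DMSO.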

[6] = molecular target: Hepatocyte nuclear factor 6 (Homo sapiens) (UniProt Q9UBC0); assay: ATG_HNF6_CIS: Attagene CIS-FACTORIAL HepG2 Assay for human Hepatocyte Nuclear Factor 6 (HNF6) (AID 2282952); settings: HepG2 Attagene cis-factorial HNF6 reporter transcription; actives raise or lower the signal
Summary of the method: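 Transiently transfected HepG2 cells expressing cis-regulated reporter transcription units were exposed to chemical for 24 h in a 24-well format. Reporter transcript abundance was determined by fluorescence capillary electrophoresis.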

[7] = molecular target: Heat shock factor protein 1 (Homo sapiens) (UniProt Q00613); assay: ATG_HSE_CIS: Attagene CIS-FACTORIAL HepG2 Assay for human Heat Shock Transcription Factor 1 (HSE) (AID 2282953); settings: HepG2 HSE cis-reporter, Attagene RNA transcription; actives raise or lower the signal
Summary of the method: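 Endogenous transcription factor activity in transiently transfected HepG2, read as reporter mRNA by RT-PCR with fluorescent capillary electrophoresis after 24 h. Gain or loss of signal fitted versus DMSO baseline.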

[8] = ATG_MRE_CIS: Attagene CIS-FACTORIAL HepG2 Assay for human Metal Responsive Element (MRE) (AID 2282954); settings: HepG2 MRE cis-reporter transcription, Attagene multiplex; actives raise or lower the signal
Summary of the method: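 Step one: transfect HepG2 with cis-regulated reporter units. Step two: dose 24 h. Step three: isolate RNA, RT-PCR, 6-FAM label, HpaI digest, capillary electrophoresis. Fit bidirectionally to DMSO.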

[9] = ATG_PBREM_CIS: Attagene CIS-FACTORIAL HepG2 Assay for human Phenobarbital-responsive Enhancer Module (PBREM) (AID 2282955); settings: HepG2 PBREM cis-reporter, Attagene multiplexed transcription; actives raise or lower the signal
Summary of the method: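 After a 24 h incubation with test chemical, transfected HepG2 cells yield total RNA; reporter-specific RT-PCR products are fluorescently labelled, HpaI-digested and resolved by capillary electrophoresis against ROX size standards.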

[10] = molecular target: Paired box protein Pax-6 (Homo sapiens) (UniProt P26367); assay: ATG_Pax6_CIS: Attagene CIS-FACTORIAL HepG2 Assay for human Paired Box 6 (PAX6) (AID 2282956); settings: HepG2 CIS-FACTORIAL PAX6 reporter transcription, RNA readout; actives raise or lower the signal
Summary of the method: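 HepG2 cells transiently transfected with cis-promoter-driven multiplexed reporter units sensing endogenous transcription factor activity; 24 h chemical exposure. Reporter mRNA quantified by RT-PCR, 6-FAM labelling, HpaI digestion and capillary electrophoresis; bidirectional fit versus DMSO baseline.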

Chain of Paired box protein Pax-6 (Homo sapiens) (P26367 whole entry, looked up): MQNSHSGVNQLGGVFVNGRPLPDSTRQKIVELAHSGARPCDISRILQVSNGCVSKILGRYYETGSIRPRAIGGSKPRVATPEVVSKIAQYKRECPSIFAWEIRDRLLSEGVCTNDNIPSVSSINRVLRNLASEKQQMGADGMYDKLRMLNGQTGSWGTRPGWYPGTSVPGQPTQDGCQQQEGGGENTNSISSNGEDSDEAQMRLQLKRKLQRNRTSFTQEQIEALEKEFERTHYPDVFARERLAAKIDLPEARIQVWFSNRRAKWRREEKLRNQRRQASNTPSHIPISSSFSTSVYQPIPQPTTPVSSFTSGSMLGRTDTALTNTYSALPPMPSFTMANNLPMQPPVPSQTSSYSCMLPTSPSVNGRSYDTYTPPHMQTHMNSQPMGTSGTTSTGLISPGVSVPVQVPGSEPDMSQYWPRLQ
Chain of Hypoxia-inducible factor 1-alpha (Homo sapiens) (Q16665 whole entry, looked up): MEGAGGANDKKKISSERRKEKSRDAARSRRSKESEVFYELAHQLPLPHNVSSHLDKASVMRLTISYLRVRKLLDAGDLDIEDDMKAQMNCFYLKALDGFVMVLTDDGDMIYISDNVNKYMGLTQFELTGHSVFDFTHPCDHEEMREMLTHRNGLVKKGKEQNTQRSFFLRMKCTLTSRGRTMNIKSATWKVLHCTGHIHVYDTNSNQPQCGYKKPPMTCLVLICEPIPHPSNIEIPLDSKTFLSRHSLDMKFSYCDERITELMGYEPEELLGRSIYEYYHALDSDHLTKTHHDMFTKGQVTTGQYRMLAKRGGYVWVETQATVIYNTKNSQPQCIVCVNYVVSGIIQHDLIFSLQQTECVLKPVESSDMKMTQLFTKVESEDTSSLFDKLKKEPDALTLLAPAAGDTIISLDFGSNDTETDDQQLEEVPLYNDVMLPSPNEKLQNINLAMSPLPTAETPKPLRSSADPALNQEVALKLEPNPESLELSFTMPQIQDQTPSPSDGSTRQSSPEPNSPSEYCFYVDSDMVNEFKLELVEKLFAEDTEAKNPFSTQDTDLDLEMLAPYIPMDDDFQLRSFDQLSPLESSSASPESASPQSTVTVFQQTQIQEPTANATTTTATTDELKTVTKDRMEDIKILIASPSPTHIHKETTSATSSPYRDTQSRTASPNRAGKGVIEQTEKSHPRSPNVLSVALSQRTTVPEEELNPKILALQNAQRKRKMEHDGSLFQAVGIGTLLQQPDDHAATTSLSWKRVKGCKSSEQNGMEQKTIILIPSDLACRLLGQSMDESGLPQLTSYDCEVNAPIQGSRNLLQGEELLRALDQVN
Chain of Heat shock factor protein 1 (Homo sapiens) (Q00613 whole entry, looked up): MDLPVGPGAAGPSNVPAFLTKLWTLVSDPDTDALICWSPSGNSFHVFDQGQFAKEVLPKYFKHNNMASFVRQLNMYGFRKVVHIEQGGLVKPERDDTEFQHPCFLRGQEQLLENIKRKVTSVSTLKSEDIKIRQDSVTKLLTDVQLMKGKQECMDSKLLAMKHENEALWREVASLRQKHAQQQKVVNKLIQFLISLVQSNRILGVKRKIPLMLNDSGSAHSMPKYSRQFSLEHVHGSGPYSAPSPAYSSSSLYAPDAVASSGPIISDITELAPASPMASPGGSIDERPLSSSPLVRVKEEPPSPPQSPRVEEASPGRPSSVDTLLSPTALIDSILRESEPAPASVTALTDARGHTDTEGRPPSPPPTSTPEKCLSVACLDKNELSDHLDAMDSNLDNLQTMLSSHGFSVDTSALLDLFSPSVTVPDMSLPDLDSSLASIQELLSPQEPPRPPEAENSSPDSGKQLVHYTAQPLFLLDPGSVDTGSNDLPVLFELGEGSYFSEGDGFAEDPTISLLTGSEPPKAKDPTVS
Chain of Hepatocyte nuclear factor 6 (Homo sapiens) (Q9UBC0 whole entry, looked up): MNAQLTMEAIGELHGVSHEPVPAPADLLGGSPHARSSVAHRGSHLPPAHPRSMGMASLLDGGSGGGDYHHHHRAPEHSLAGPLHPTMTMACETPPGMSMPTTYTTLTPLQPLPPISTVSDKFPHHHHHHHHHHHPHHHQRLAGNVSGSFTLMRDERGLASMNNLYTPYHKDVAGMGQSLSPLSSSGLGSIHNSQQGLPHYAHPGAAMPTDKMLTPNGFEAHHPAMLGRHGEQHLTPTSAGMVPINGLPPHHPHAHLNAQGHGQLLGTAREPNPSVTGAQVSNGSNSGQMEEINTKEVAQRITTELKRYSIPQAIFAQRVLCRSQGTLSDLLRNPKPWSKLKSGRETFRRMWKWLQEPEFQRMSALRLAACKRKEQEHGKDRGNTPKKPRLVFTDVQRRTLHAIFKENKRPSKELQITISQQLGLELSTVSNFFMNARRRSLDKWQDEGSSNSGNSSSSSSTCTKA

Row | SMILES | outcome [1] | outcome [2] | outcome [3] | outcome [4] | outcome [5] | outcome [6] | outcome [7] | outcome [8] | outcome [9] | outcome [10] | AC50 [3] | AC50 [7] | AC50 [8] | AC50 [10] | AC50 [2] | AC50 [5] | AC50 [6] | AC50 [9]
1 | FC(F)=C(F)C(F)(F)C(F)(F)C(F)(F)C(F)F | inactive | inactive | inactive | inactive | inactive | inactive | inactive | inactive | inactive | inactive |  |  |  |  |  |  |  | 
2 | O=CC(F)(F)C(F)(F)C(F)(F)C(F)F | inactive | inactive | inactive | inactive | inactive | inactive | inactive | inactive | inactive | inactive |  |  |  |  |  |  |  | 
3 | NC(C(F)(F)F)C(F)(F)F | inactive | inactive | inactive | inactive | inactive | inactive | inactive | inactive | inactive | inactive |  |  |  |  |  |  |  | 
4 | CCOC=C(C(=O)OCC)C(=O)OCC | inactive | inactive | inactive | inactive | inactive | inactive | inactive | inactive | inactive | inactive |  |  |  |  |  |  |  | 
5 | COc1ccc(C#N)cc1 | inactive | inactive | inactive | inactive | inactive | inactive | inactive | inactive | inactive | inactive |  |  |  |  |  |  |  | 
6 | O=C(C=C(O)C(F)(F)F)C(F)(F)F | inactive | inactive | inactive | inactive | inactive | inactive | inactive | inactive | inactive | inactive |  |  |  |  |  |  |  | 
7 | O=C(O)CN(CCCN(CC(=O)O)CC(=O)O)CC(=O)O | inactive | inactive | inactive | inactive | inactive | inactive | inactive | inactive | inactive | inactive |  |  |  |  |  |  |  | 
8 | COCN(COC)c1nc(N(COC)COC)nc(N(COC)COC)n1 | inactive | inactive | inactive | inactive | inactive | inactive | inactive | inactive | inactive | inactive |  |  |  |  |  |  |  | 
9 | c1cc[nH]c1 | inactive | inactive | inactive | inactive | inactive | inactive | inactive | inactive | inactive | inactive |  |  |  |  |  |  |  | 
10 | FC1(F)C=CC(F)(F)C1(F)F | inactive | inactive | inactive | inactive | inactive | inactive | inactive | inactive | inactive | inactive |  |  |  |  |  |  |  | 
11 | CC1COCc2cc3c(cc21)C(C)(C)C(C)C3(C)C (stereo not given) | inactive | inactive |  | inactive | inactive | inactive |  |  | inactive |  | 163 µM (active) | 147 µM (active) | 144 µM (active) | 160 µM (active) |  |  |  | 
12 | Oc1cccc2c(O)cccc12 | inactive | inactive | inactive | inactive | inactive | inactive | inactive | inactive | inactive | inactive |  |  |  |  |  |  |  | 
13 | CC(=O)Nc1ccc(S(N)(=O)=O)cc1 | inactive | inactive | inactive | inactive | inactive | inactive | inactive | inactive | inactive | inactive |  |  |  |  |  |  |  | 
14 | Oc1c(Cl)cc(Cl)cc1Sc1cc(Cl)cc(Cl)c1O | inactive | inactive | inactive | inactive | inactive | inactive |  |  | inactive | inactive |  | 18.3 µM (active) | 11.5 µM (active) |  |  |  |  | 
15 | Brc1ccc(Oc2ccc(Br)cc2Br)cc1 | inactive | inactive | inactive | inactive | inactive | inactive | inactive | inactive | inactive | inactive |  |  |  |  |  |  |  | 
16 | Cc1cccc2c1ccc1ccccc12 | inactive | inactive | inactive | inactive | inactive | inactive | inactive | inactive | inactive | inactive |  |  |  |  |  |  |  | 
17 | CCCC=O | inactive | inactive | inactive | inactive | inactive | inactive | inactive | inactive | inactive | inactive |  |  |  |  |  |  |  | 

Row | SMILES | outcome [1] | outcome [2] | outcome [3] | outcome [4] | outcome [5] | outcome [6] | outcome [7] | outcome [8] | outcome [9] | outcome [10] | AC50 [3] | AC50 [7] | AC50 [8] | AC50 [10] | AC50 [2] | AC50 [5] | AC50 [6] | AC50 [9]
18 | CCC(=O)C=Cc1ccc(OC)cc1 | inactive |  | inactive | inactive |  |  |  |  | inactive | inactive |  | 145 µM (active) | 65.4 µM (active) |  | 100 µM (active) | 62.7 µM (active) | 124 µM (active) | 
19 | Oc1cc2ccccc2cc1O | inactive | inactive | inactive | inactive | inactive | inactive | inactive | inactive | inactive | inactive |  |  |  |  |  |  |  | 
20 | CCO[Si](C)(C)OCC | inactive | inactive | inactive | inactive | inactive | inactive | inactive | inactive | inactive | inactive |  |  |  |  |  |  |  | 
21 | FC(F)(F)C(F)(F)C(F)(F)Br | inactive | inactive | inactive | inactive | inactive | inactive | inactive | inactive | inactive | inactive |  |  |  |  |  |  |  | 
22 | O=C(F)C(F)(F)C(F)(F)C(F)(F)C(=O)F | inactive | inactive | inactive | inactive | inactive | inactive | inactive | inactive | inactive | inactive |  |  |  |  |  |  |  | 
23 | O=P(O)(O)CCC(F)(F)C(F)(F)C(F)(F)C(F)(F)C(F)(F)C(F)(F)C(F)(F)C(F)(F)F | inactive | inactive | inactive | inactive | inactive | inactive | inactive | inactive | inactive | inactive |  |  |  |  |  |  |  | 
24 | O=S(=O)(O)c1ccc2cc(O)ccc2c1 | inactive | inactive | inactive | inactive | inactive | inactive | inactive | inactive | inactive | inactive |  |  |  |  |  |  |  | 
25 | CC(C)CCOCCC(C)C | inactive | inactive | inactive | inactive | inactive | inactive | inactive | inactive | inactive | inactive |  |  |  |  |  |  |  | 
26 | Cc1[nH]nc2c1N=C(c1ccccc1Cl)c1cc([N+](=O)[O-])ccc1N2 | inactive |  | inactive | inactive | inactive | inactive | inactive | inactive | inactive | inactive |  |  |  |  | 2.9 µM (active) |  |  | 
27 | FC(F)(F)C(F)(F)C(F)(F)C(F)(F)I | inactive | inactive | inactive | inactive | inactive | inactive | inactive | inactive | inactive | inactive |  |  |  |  |  |  |  | 
28 | COc1cc([N+](=O)[O-])ccc1N | inactive | inactive | inactive | inactive | inactive | inactive | inactive | inactive | inactive | inactive |  |  |  |  |  |  |  | 
29 | COC(=O)C(F)(F)C(F)(F)C(F)(F)C(F)(F)C(F)(F)F | inactive | inactive | inactive | inactive | inactive | inactive | inactive | inactive | inactive | inactive |  |  |  |  |  |  |  | 
30 | CCCCCCCCCC=CCC1CC(=O)OC1=O (stereo not given) | inactive | inactive | inactive | inactive | inactive | inactive | inactive | inactive | inactive | inactive |  |  |  |  |  |  |  | 
31 | O=C(Nc1ccc(Cl)c(Cl)c1)c1cc(Cl)cc(Cl)c1O | inactive |  | inactive | inactive |  | inactive |  |  |  |  |  | 52 µM (active) | 25.8 µM (active) | 30.5 µM (active) | 33.4 µM (active) | 0.378 µM (active) |  | 1.35 µM (active)
32 | CC1=CC(=O)c2ccccc2C1=O | inactive | inactive | inactive | inactive | inactive | inactive | inactive | inactive | inactive | inactive |  |  |  |  |  |  |  | 
33 | C=COC(=O)C(C)(C)CCCCCC | inactive | inactive | inactive | inactive |  | inactive | inactive | inactive | inactive | inactive |  |  |  |  |  | 130 µM (active) |  | 
34 | CC(=O)CC(C)C | inactive | inactive | inactive | inactive | inactive | inactive | inactive | inactive | inactive | inactive |  |  |  |  |  |  |  | 
